Measurements reported in PubChem BioAssay (NCI).
About 79,000 compounds went through this panel and 15% of them were active in at least one assay; those are over-represented in the sample as a whole. Unmarked numbers belong to inactive results. The source made the active and inactive calls. Cut-off read from the data, not from the text of the source: active = growth inhibition above about 70%; inactive = the rest.

How the values were obtained:
[1] = NCI Yeast Anticancer Drug Screen. Data for the rad50 strain (AID 155);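 note: 0% = growth of vehicle-only cultures of the same strain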; details: S. cerevisiae rad50 strain growth inhibition, stronger effect = higher value
Summary of the method: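 Genetically altered yeast (DNA repair pathway); compound treatment; growth inhibition vs vehicle ctrl.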

[2] = NCI Yeast Anticancer Drug Screen. Data for the mec2-1 strain (AID 157); details: S. cerevisiae mec2-1 strain, stronger effect = higher value
Summary of the method: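 Compounds were applied to mec2-1 yeast cells. Their growth was then compared with that of vehicle-treated cultures to give growth inhibition.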

[3] = NCI Yeast Anticancer Drug Screen. Data for the sgs1 mgt1 strain (AID 161);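 note: 0% = growth of cultures given vehicle only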; details: S. cerevisiae sgs1 mgt1 strain, stronger effect = higher value
Summary of the method: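 Yeast cells carrying a defined DNA-repair defect were exposed to test compounds. Growth inhibition was measured relative to vehicle-treated controls.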

[4] = NCI Yeast Anticancer Drug Screen. Data for the cln2 rad14 strain (AID 165);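 note: 0% = growth equal to vehicle treated cultures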; details: S. cerevisiae cln2 rad14 strain, stronger effect = higher value
Summary of the method: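 Strain: cln2 rad14 yeast, altered in cell cycle control and DNA damage repair. Read-out: growth inhibition vs vehicle.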

[5] = NCI Yeast Anticancer Drug Screen. Data for the bub3 strain (AID 167); details: S. cerevisiae bub3 mutant strain, stronger effect = higher value
Summary of the method: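 Yeast carrying a defined mutation is treated with each compound, and growth is compared with that of vehicle-exposed cells to give inhibition.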

[6] = NCI Yeast Anticancer Drug Screen. Data for the mlh1 rad18 strain (AID 175); details: S. cerevisiae mlh1 rad18 strain growth inhibition, stronger effect = higher value
Summary of the method: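 A repair-deficient yeast strain is exposed to test compound, and growth is scored relative to vehicle-treated controls.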

[7] = at 5.0 µM (retest, dose inferred, filed as 0.5)
[8] = at 50.0 µM (retest, dose inferred, filed as 5.0)

SMILES | growth inhibition [1, 7] | growth inhibition [1, 8] | growth inhibition ([1]; at 50.0 µM) | growth inhibition [2, 7] | growth inhibition [2, 8] | growth inhibition ([2]; at 50.0 µM) | growth inhibition [3, 7] | growth inhibition [3, 8] | growth inhibition ([3]; at 50.0 µM) | growth inhibition [4, 7] | growth inhibition [4, 8] | growth inhibition ([4]; at 50.0 µM) | growth inhibition [5, 7] | growth inhibition [5, 8] | growth inhibition ([5]; at 50.0 µM) | growth inhibition [6, 7] | growth inhibition [6, 8] | growth inhibition ([6]; at 50.0 µM)
CCOC(=O)C1=C(Nc2ccc(Br)cc2)OC/C1=N\NC(=O)c1ccccc1O | 11% | 11% | 50.6% | -16% | -16% | 53.5% | 7% | 7% | 71.6% (active) | 4% | 4% | 25.7% | 1% | 1% | 66.8% | 5% | 5% | 67%
Cc1cccc(/C=N/NC(=S)Nc2ccccc2)n1 | -19% | 99% (active) | 89.2% (active) | -49% | 99% (active) | 92.8% (active) | -42% | 99% (active) | 91.2% (active) | -37% | 99% (active) | 91.8% (active) | -42% | 100% (active) | 92% (active) | -30% | 100% (active) | 89.3% (active)
CSC(=S)n1nc(-c2ccccc2)c(N=Nc2ccccc2[N+](=O)[O-])c1C | -1% | 92% (active) | 97% (active) | -4% | 96% (active) | 96.2% (active) | 5% | 96% (active) | 97% (active) | -12% | 94% (active) | 92% (active) | 0% | 95% (active) | 94.3% (active) | -1% | 93% (active) | 98% (active)
OCCc1ccccc1C(c1ccccc1)c1ccccc1 | 5% | 98% (active) | 99.3% (active) | -4% | 99% (active) | 99.4% (active) | 1% | -16% | 99.2% (active) | 8% | 99% (active) | 98.8% (active) | 0% | 99% (active) | 99.2% (active) | 4% | 99% (active) | 98.9% (active)
O=C1c2cccc3cccc(c23)C1(Br)Br | 36% | 99% (active) | 68% | 20% | 99% (active) | 23.4% | 45% | 98% (active) | 70.8% (active) | 37% | 95% (active) | 56.1% | 26% | 97% (active) | 55.6% | 54% | 99% (active) | 67.8%
O=C1c2ccccc2C(O)(c2ccccc2)c2c(Cl)cccc21 (stereo not given) | -1% | 27% | 82.6% (active) | -6% | 26% | 90.7% (active) | 0% | 28% | 80.8% (active) | 1% | 21% | 75.2% (active) | -5% | 14% | 80% (active) | -12% | 41% | 96.7% (active)
O=C(C=P(c1ccccc1)(c1ccccc1)c1ccccc1)c1ccccc1-c1ccccc1C(=O)C=P(c1ccccc1)(c1ccccc1)c1ccccc1 | 98% (active) | 92% (active) | 87.9% (active) | 99% (active) | 92% (active) | 90.8% (active) | 99% (active) | 87% (active) | 90.5% (active) | 97% (active) | 93% (active) | 88.5% (active) | 99% (active) | 93% (active) | 88.2% (active) | 95% (active) | 88% (active) | 90.4% (active)
O=C(N/N=C/c1cc(Br)ccc1O)c1ccccc1 | 59% | 61% | -23.9% | 32% | 53% | -18.9% | 64% | 82% (active) | 5.65% | 21% | 25% | -33.9% | 79% (active) | 89% (active) | -12.6% | 92% (active) | 90% (active) | -6.75%
CCCN(CCC)CCNc1ccc(C)c2sc3ccccc3c(=O)c12 | 19% | 99% (active) | 99.7% (active) | 4% | 100% (active) | 99.7% (active) | 42% | 100% (active) | 99.5% (active) | 19% | 99% (active) | 99.5% (active) | 35% | 99% (active) | 99.4% (active) | 31% | 99% (active) | 99.5% (active)
COC(=O)[C@]1(C)CCCC2(C)C3=C(CCC21)CC1(CC3)SCCS1 (stereo not given in full) | 12% | 92% (active) | 85.4% (active) | 41% | 94% (active) | 91.3% (active) | 29% | 93% (active) | 87.6% (active) | 46% | 96% (active) | 86.4% (active) | 56% | 95% (active) | 86.5% (active) | 18% | 95% (active) | 85.7% (active)
